# Out of some 48,000 compounds screened, about 13,000 (27%) showed an effect of 50% or more. The list shows a part of the results.
# System: Wolbachia pipientis
# Test: Anti-Wolbachia Cell-Based Screen
# Type: functional
# Design: scale not given: in the data most compounds retested in dose-response had high values
# Conditions: 5 µM
row,SMILES,Percent Effect
1,CN1CC2(CCN(CC3CC3)CC2)COc2ccccc2S1(=O)=O.O=C(O)C(F)(F)F,105.1%
2,CN1CCC(c2nnc3n2CCN(S(=O)(=O)c2ccccc2)C3)CC1,90.65%
3,O=C(Nc1cc(C2CCOCC2)[nH]n1)c1ccc(Cl)cn1,-26.34%
4,CCC(CC)CN1CCCn2nc(CNC(=O)COC)cc2C1,4.127%
5,CCS(=O)(=O)N1CCc2ccc(NC(=O)NC3CCCCC3)cc21,108.5%
6,CN1CCC(N(C)CCC(=O)N2CCC(Oc3ccc(Cl)cc3)CC2)C1 (stereo not drawn),-10.05%
7,COc1ccc(CNc2nnc(CC(C)(C)C)o2)cc1C#N,-29.2%
8,COc1ccc2cc(C(=O)N3CCCCC3CC(N)=O)[nH]c2c1 (stereo not drawn),-6.391%
9,Cc1ccoc1C(=O)N1CCCc2c(c(=O)n(C)n2C)C1,-8.814%
10,CCCc1noc(CCC(=O)N2CCCC(c3ccn[nH]3)C2)n1 (stereo not drawn),-9.271%
11,COc1ccc(CN2CC(O)CN(C(=O)CC(C)C)CC2=O)cc1 (stereo not drawn),135.2%
12,CN(Cc1cnn(C)c1)Cc1nc(CCc2ccccc2)no1,8.219%
13,CCc1cnc(CN(C)C2CCN(CCS(C)(=O)=O)C2)o1 (stereo not drawn),-2.122%
14,COc1c(CNC2CCc3cc(F)ccc32)c(C(C)C)nn1C (stereo not drawn),97.63%
15,CC(C)CCS(=O)(=O)CC(=O)N1CCCC1c1cnn(C)c1 (stereo not drawn),5.656%
16,Cn1cc(C[C@H]2[C@H](N3CCOCC3)CCN2C2CCOCC2)cn1.O=C(O)C(F)(F)F.O=C(O)C(F)(F)F,-4.511%
17,CCC(CNC(C)=O)(OC)c1ccccc1 (stereo not drawn),-7.237%
18,Cn1nc(C2CCNC2)c2c(C(=O)NC3CC3)cc(C3CC3)nc21 (stereo not drawn),110%
19,CCSCc1ccnc(NC(=O)C2CCOC2)c1 (stereo not drawn),20.8%
20,CNc1ccc(CC2CCCN(C(=O)c3cnccn3)C2)nn1 (stereo not drawn),132.6%
21,Cn1ccnc1CN1C[C@@H](CN2CCCCCC2)[C@@H](CO)C1,-5.321%
22,CN(CCc1ccncc1)C(=O)C1CSCN1C(=O)C(C)(C)C (stereo not drawn),-12.64%

row,SMILES,Percent Effect
1,CCN1CCCC1CN(Cc1ccon1)CC1CCN(CCOC)CC1 (stereo not drawn),1.475%
2,COCCN(c1ccncc1)S(=O)(=O)c1cc(C)c(F)cc1F,-2.029%
3,CC(C)c1nnc(NCc2cc3n(n2)CCNC3)s1,7.297%
4,CNC(=O)[C@@H](C1CC1)N1CCC[C@H]1C(=O)NCC(C)C.Cl,5.18%
5,COc1ccc(CN2CC[C@H](NC(C)=O)[C@@H](O)CC2)c(OC)c1,-2.423%
6,CN(C)C(=O)Cc1ccccc1NCc1nc(Cc2ccccc2)no1,16.45%
7,COc1ccc(-n2nc(C(C)C)nc2COC(C)C)cc1,-17.3%
8,COc1ccc(-c2ccc(C(=O)NCCCC(N)=O)c(F)c2)c(F)c1,-2.164%
9,O=C(NCCc1csc(-c2cnccn2)n1)c1cnn[nH]1,-5.851%
10,Cc1cc(C(=O)N2CCCC(n3cncn3)C2)c(C)n1CC1CC1 (stereo not drawn),127.1%
11,Cc1c(S(=O)(=O)N2CCCCC2c2nnc(-c3cccs3)o2)cnn1C (stereo not drawn),114.5%
12,Cn1cc(CCNC(=O)NC2CCS(=O)(=O)C2)cn1 (stereo not drawn),-13.02%
13,Cc1ccc(-c2nc(CNCC3CN(C)CCO3)co2)cc1 (stereo not drawn),108.3%
14,CN(C)CCN1CCOCC2(C1)CN(Cc1nccs1)CCO2.O=C(O)C(F)(F)F.O=C(O)C(F)(F)F.O=C(O)C(F)(F)F (stereo not drawn),-2.784%
15,COc1cccc(CC(=O)N2CCCC(c3n[nH]c4nccnc34)C2)c1 (stereo not drawn),81.22%
16,CN1CCN(C(=O)Cc2ccccn2)Cc2cccnc21,-6.313%
17,CN1CCN(c2nccc(-c3cncnc3C3CCCCC3)n2)CC1,58.46%
18,CC(=O)N1CCCC1c1nc(N(C)C)ncc1-c1ccccc1 (stereo not drawn),120.4%
19,C1CCN(CCOC2CCNCC2)CC1,5.861%
20,O=C1CCC(C(=O)N2CCOC(Cc3ccc(F)cc3)C2)=NN1 (stereo not drawn),-6.141%
21,CS(=O)(=O)c1ccc(CNC[C@H]2COCc3nc4cccnc4n32)cc1,-5.618%
22,COc1ncccc1NC(=O)N1CCCC(CNC(=O)OC(C)(C)C)C1 (stereo not drawn),1.374%

row,SMILES,Percent Effect
1,O=C(NCCN1CCCCCC1)c1coc(COc2ccc(F)cc2)n1,-5.25%
2,Cc1cc(C(F)(F)F)nc(CNC(=O)C2CCCCCN2C)n1 (stereo not drawn),-5.462%
3,NCCc1nc(N(Cc2nccs2)C2CC2)c2ccccc2n1,3.563%
4,CCC(CNC(=O)Nc1cnn(CC)c1)N1CCCC1 (stereo not drawn),-8.538%
5,CCC(=O)Nc1cc(Br)cnc1OCC(F)(F)F,-13.83%
6,C[S+]([O-])c1nncn1CC(=O)c1ccc2c(c1)CCO2 (stereo not drawn),-1.094%
7,COc1ccccc1OCCCN1C(=O)CCNC1=O,100.1999%
8,O=C(CCCOc1ccc(F)cc1F)N1CCCC1Cn1cccn1 (stereo not drawn),4.503%
9,CNC(=O)C1CCCN(C(=O)C2CCC2)C1 (stereo not drawn),-10.43%
10,CCn1ncc2c1C(COC)CN(c1ncc(F)cn1)C2.O=C(O)C(F)(F)F.O=C(O)C(F)(F)F (stereo not drawn),103.8%
11,O=C1CN(C(=O)CC2C(=O)NCCN2CC2CCCCC2)CCN1 (stereo not drawn),-19.63%
12,N#Cc1c(Cl)nsc1NCCCN1C(=O)COc2ccccc21,-8.12%
13,CCCn1[nH]cc/c1=N\C(=O)CN1CCCC1Cn1cccn1 (stereo not drawn),-1.433%
14,CC(C)C(=O)N1CCCC(Cc2ccccn2)C1 (stereo not drawn),90.21%
15,COc1ccc(CN2CCC(O)CC2)c(OC)c1,-14.46%
16,C[C@H](O)CNC(=O)c1cnc(-c2ccccc2)nc1O,-14.22%
17,CC(NC(=O)NCC1(c2ccc(F)cc2)CC1)c1nncn1C (stereo not drawn),98.23%
18,Cc1cnn(CCC(=O)N2CCCC(c3nc(C)no3)C2)c1 (stereo not drawn),6.871%
19,CO[C@@H]1CCN(C(=O)Cc2ccsc2)[C@H]1Cc1cccnc1.O=C(O)C(F)(F)F,94.83%
20,Cn1c2c(c(=O)n1C)CN(S(=O)(=O)c1cccs1)CCC2,-5.821%
21,COC(=O)CCC(=O)N1CCC2(CN(Cc3ccccc3F)C2)C1,106.8%
22,N[C@H]1CN(C(=O)CCc2cc(Cl)no2)C[C@@H]1c1ccccc1,0.8182%

row,SMILES,Percent Effect
1,Cc1cc(CN2CCc3nc(-c4ccncc4)nc(O)c3CC2)c(C)s1,125%
2,CC(C)c1nnc(NC(=O)Cc2ccc(F)cc2)[nH]1,-66.88%
3,COc1ccc(CN2CC[C@H](c3nnc(-c4ccco4)o3)C2)cc1,27.76%
4,CCN1CCC(CNS(=O)(=O)N2CCc3ccccc3C2)C1 (stereo not drawn),5.13%
5,O=C1CC(Cc2ccc(NC(=O)c3cccc(F)c3)cc2)C(=O)N1 (stereo not drawn),-11.36%
6,Cc1nc(CN2CCCn3nc(CNC(=O)C4CCC4)cc3C2)co1,-9.719%
7,CC1(CCC(=O)N2CCC(n3cc(C4(O)CCCC4)nn3)CC2)CC1,8.722%
8,CNC(=O)[C@@]12CCO[C@@H]1CCN(S(=O)(=O)c1cc(C)cc(C)c1)C2,11.27%
9,COCc1noc(C2(c3ccc(OC)cc3)CCOCC2)n1,-14.42%
10,CCc1cc(N2CCC(NCCc3nc(C)c(C)s3)CC2)nc(C)n1,99.23%
11,CC(NCCN1CCN(C(=O)C2CCCC2)CC1)c1ccccn1 (stereo not drawn),4.295%
12,CCc1nc(CCNC(=O)NC2CCSCC2)cs1,5.983%
13,COc1ccc(Cl)cc1C(=O)NCC1CCN(C(=O)c2ccoc2)CC1,-13.86%
14,Cc1ccc(CN2CC3(CCN(C(=O)Cc4ccc(Cl)cc4)C3)C2)o1,100.7%
15,Cn1cnc(S(=O)(=O)N2CCCC2)c1Cl,-6.345%
16,CC(C)Cc1cc(C(=O)NC(C)C)[nH]n1,116%
17,Cc1cc(C)c(C(=O)NCCNc2ncnc3ccccc23)c(=O)[nH]1,-7.4%
18,Cc1ccc(C(=O)NCC2CCN(Cc3ccccc3C#N)C2)cn1 (stereo not drawn),-20.5%
19,O=C(O)C(F)(F)F.O=C1[C@H]2CN(C3CCOC3)C[C@H]2CN1c1ccccc1 (stereo partly drawn),-7.814%
20,CC(C)OCCCNC(=O)CN1CCC(N2CCN(C)C2=O)CC1,-1.952%
21,Cc1cc(S(=O)(=O)NCC(O)c2sccc2C)ccc1F (stereo not drawn),4.369%
22,CC1c2ncc(Cn3cncn3)n2CCN1C(=O)N(C)C (stereo not drawn),113.2%

row,SMILES,Percent Effect
1,Cc1ccc(CN2CCC3(CC2)CC(NC(=O)c2ccccn2)CO3)o1 (stereo not drawn),-7.485%
2,CCNS(=O)(=O)c1ccc(C)c(C(=O)N(CCC#N)Cc2ccco2)c1,-4.86%
3,Cc1nn(C)c(C)c1-c1nccnc1CC1CCNCC1,110.6%
4,CCc1cnc(N2CCC3(CC2)CCN(c2cnn(C)c2)C3=O)nc1,-11.71%
5,O=C(NCCc1ccn(-c2ccccc2)n1)N1CCCC(O)C1 (stereo not drawn),108.2%
6,COc1cc(C(=O)N2CC(Oc3ccccc3Cl)C2)ccn1,-4.351%
7,O=C(CN(Cc1ccccc1)CC1CCOCC1)Nc1nccs1,-5.546%
8,Cc1cc(CN2CCN(C(=O)c3sccc3C3CC3)CC2)no1,143.4%
9,CC(C)n1nc(CN2CCCC2=O)c2c1CN(C(=O)c1ccco1)C2,113.5%
10,CS(=O)(=O)N1C[C@H](C(=O)Nc2cnccn2)C[C@H]2OCC[C@H]21,-3.249%
11,Cc1c(C(=O)N2CCCC(n3cncn3)C2)cnn1C (stereo not drawn),111.3%
12,COc1cccc(CN(C)C(=O)CCC(=O)c2ccccc2)c1OC,-10.25%
13,COc1ccccc1[C@@H]1CN(Cc2ccc3nsnc3c2)C[C@H]1C(=O)O,-7.505%
14,Cc1ccccc1CSc1nc(N)cc(N2CCOC(C(N)=O)C2)n1 (stereo not drawn),17.62%
15,CC(=O)N[C@@H]1CN(C(=O)c2cnccn2)C[C@H]1c1ccc(C)cc1,4.61%
16,Cc1cc(Nc2nc(C)cs2)nc(C2CCCCN2CCO)n1 (stereo not drawn),-3.809%
17,Cn1ccnc1CN(CCO)C(=O)c1cnc2ccccc2c1,-19.73%
18,Cc1ccc(S(=O)(=O)NC(=O)c2cc(S(C)(=O)=O)ccc2C)s1,12.42%
19,CCCc1nc(C)c(CNc2nc(C)nc3oc(C)nc23)s1,10.41%
20,CCCN1CCCN(C(=O)C(CC)N2CCCC2=O)CC1 (stereo not drawn),-5.426%
